Source: PubChem BioAssay (SRMLSC)
MRP-1 activ = activates MRP-1; H69AR cells + doxorubicin, viability rescue, CellTiter-Glo; viability increase, % at 10 µM; 0.61% of 140,000 active; AID 799;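 active = viability gain under doxorubicin at or above a set limit, the compound median plus 3 SD, cut at about 4.7% in these data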;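 note: MRP-1 overexpressing cells given doxorubicin 25 µM after compound pretreatment; 18-22 h compound pretreatment then 72 h with doxorubicin before readout; 0% = doxorubicin-only wells and 100% = vehicle-treated cells without doxorubicin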
MRP reversal = compounds reversing MRP-mediated drug resistance; H69AR cells + 2 uM doxorubicin, CellTiter-Glo, 72 h; differential viability (reversal), % at 10 µM; 0.04% of 85,000 active;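 active = viability drop by adding the cancer drug above about 55%, with treated viability meeting a 40% cutoff, limit read from the data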;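 note: viability without doxorubicin minus viability with 2 µM doxorubicin for each compound; larger differential means the compound sensitizes cells more to doxorubicin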
* = called active by the depositor; x = no result shown. Sampled rows, rich in hits. Any-hit rate of the full collection: about 0.65%.

SMILES	MRP-1 activ	MRP reversal
O=c1[nH]c2ccccc2n1CCCN1CCC(n2c(=O)[nH]c3cc(Cl)ccc32)CC1	-2	-4
Cc1ccc(NC(=O)CN2C(=O)CN=C(c3ccccc3)c3cc(Cl)ccc32)cc1	0	2
Cc1cccc(C)c1NC(=O)CN(C)CC(=O)Nc1ccc(C#N)c(Cl)c1	-6	14
CCN(CC)S(=O)(=O)c1ccc(NN=C(C#N)C#N)cc1	5.6*	x
Cc1ccc(N2C(=O)NC(=O)/C(=C\c3ccsc3)C2=O)cc1C	5.5*	x
CN1C(=O)N(C)C(=O)C2(Cc3cc([N+](=O)[O-])ccc3N(C)C2c2ccccc2)C1=O (stereo not drawn)	-3	x
O=C(c1cccn2c(=O)c3cc(Br)ccc3nc12)N1CCC2(CC1)OCCO2	4.8*	6
COc1ccccc1CN1CCN(C(=O)COc2ccccc2)CC1	-2	9
CN(C)c1ccc(NC(=O)CN2C(=O)CN=C(c3ccccc3)c3cc(Cl)ccc32)cc1	6.8*	3
Cc1ccc(N2C(=O)NC(=O)/C(=C/c3cnc(-c4ccccc4)nc3)C2=O)cc1C	-1	x
COc1ccc(N2C(=O)CC(N3CCC(n4c(=O)[nH]c5ccccc54)CC3)C2=O)cc1 (stereo not drawn)	5.5*	-10
COc1ccc(-n2c(O)c(C(C)=NCCCn3ccnc3)c(=O)[nH]c2=O)cc1	-2	-12
O=C(c1cccn2c(=O)c3ccc(Cl)cc3nc12)N1CCC2(CC1)OCCO2	-3	12
C=CCn1c(=O)c(C=Nc2c(OC)cccc2[N+](=O)[O-])c(O)n(CCCC)c1=O	-4	x
Cc1ccc(N2C(=O)/C(=C/c3ccc(CN(CCC#N)S(C)(=O)=O)o3)C(=O)NC2=S)cc1	-1	x
O=C(COc1ccc(Cl)cc1)N1CCN(Cc2ccccc2)CC1	6.5*	6
COc1ccccc1N(CC(=O)NC1CCCC1)C(=O)c1cnn(C(C)C)c1	-1	3
O=C1NC(=S)NC(=O)C1C/C=C/c1ccccc1	-3	6
